Results: PubChem BioAssay (NCI)
About 79,000 compounds went through this panel and 15% of them were active in at least one assay; those are over-represented in the sample as a whole. Values without a mark were called inactive. Calls of active or inactive are those of the source. Cut-off read from the data, not from the text of the source: active = growth inhibition above about 70%; inactive = the rest.

Columns and labels:
[1] = NCI Yeast Anticancer Drug Screen. Data for the mec2-1 strain (AID 157); conditions: S. cerevisiae mec2-1 strain, at 50.0 µM, stronger effect = higher value
Procedure, shortened: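 Strain: mec2-1 (DNA repair/cell cycle alteration). Compound exposure, then growth measured; inhibition expressed relative to vehicle.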

[2] = NCI Yeast Anticancer Drug Screen. Data for the sgs1 mgt1 strain (AID 161);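 note: 0% = growth of cultures given vehicle only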; conditions: S. cerevisiae sgs1 mgt1 strain, at 50.0 µM, stronger effect = higher value
Procedure, shortened: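 Inhibition of yeast growth, normalised to vehicle-treated controls, is reported for a strain bearing genetic alterations in DNA damage repair.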

[3] = NCI Yeast Anticancer Drug Screen. Data for the cln2 rad14 strain (AID 165);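 note: 0% = growth equal to vehicle treated cultures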; conditions: S. cerevisiae cln2 rad14 strain, at 50.0 µM, stronger effect = higher value
Procedure, shortened: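 Compounds are applied to the cln2 rad14 yeast strain, and growth is then compared with that of vehicle-treated cultures to give inhibition.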

[4] = NCI Yeast Anticancer Drug Screen. Data for the bub3 strain (AID 167); conditions: S. cerevisiae bub3 mutant strain, at 50.0 µM, stronger effect = higher value
Procedure, shortened: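 Readout: yeast growth inhibition, expressed relative to vehicle-only wells. The test organism is a mutant strain from a panel with lesions in DNA repair or checkpoint genes.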

[5] = NCI Yeast Anticancer Drug Screen. Data for the mlh1 rad18 strain (AID 175); conditions: S. cerevisiae mlh1 rad18 strain growth inhibition; at 50.0 µM; stronger effect = higher value
Procedure, shortened: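 Read-out is yeast growth inhibition, calculated against vehicle-only controls. The compound was applied to a strain engineered with DNA damage repair alterations.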

SMILES | growth inhibition [1] | growth inhibition [2] | growth inhibition [3] | growth inhibition [4] | growth inhibition [5]
O=C1NC(=O)C(=O)N1 | 13.4% | 8.65% | 16.4% | 27.8% | -1.8%
O=C1CCc2ccccc21 | -10.5% | -15% | 15.1% | 3.25% | 7.75%
Oc1ccc(-c2csc(Nc3ccccn3)n2)cc1O | 99% (active) | 99% (active) | 97.2% (active) | 97.7% (active) | 98.8% (active)
CN(O)C(=O)Cc1ccccc1 | 6.05% | -0.1% | 15.8% | 13.9% | 16.4%
CCCCCCCCC(=O)Nc1nc2nc[nH]c2c(=O)[nH]1 | -33.2% | -15.3% | -30.1% | -14.3% | -5.45%
Cc1cc(O)c(C(C)C)cc1S(=O)(=O)O | 0.2% | 3.75% | -1.5% | 3.25% | 5.15%
COC(=O)[C@]1(C)CCC[C@@]2(C)C1CC[C@@]13C=C(C(C)C)[C@@H](CC1=O)CC23 (stereo partly drawn) | 4.7% | -1.7% | 32.7% | 26.4% | 19.1%
COCC(=O)Nc1ccccc1 | 6.05% | 2.1% | 1.55% | 6.8% | –
CN(CC(=O)O)C(=N)N | -11.8% | -19.9% | -2.75% | -24.6% | -9.2%
NC(=O)c1ncnc2nc[nH]c12 | -42.5% | -9% | -29.1% | -20.4% | -10.6%
O=C(NNC1=NCCN1)c1ccco1 | -21.1% | -9.8% | -32.4% | -2.3% | -2.25%
c1csc(C2N3CCN(CC3)C(c3cccs3)N3CCN2CC3)c1 (stereo not drawn) | -16.7% | 23.8% | 10.1% | -5.25% | 3.1%
CCCc1sc(NC(C)=O)nc1-c1ccccc1 | 5.85% | 15.2% | 29.3% | -9.7% | 10.2%
COC(=O)c1cc2ccc(O)c(O)c2cn1 | 25.8% | 60.3% | 18.9% | 62.4% | 24.9%
COc1nc(OC)c2[nH]cnc2n1 | 15.3% | 13.1% | -38.7% | -1.35% | 14.7%
O=[N+]([O-])c1cccc(S(=O)(=O)NC2c3ccccc3Oc3ccccc32)c1 | -3.65% | 26.9% | 21.4% | -10.7% | 24.8%
COC(=O)C(Cc1nc2ccccc2[nH]c1=O)C(=O)C(=O)Nc1ccc([N+](=O)[O-])cc1[N+](=O)[O-] (stereo not drawn) | 22.7% | 4.45% | 0.2% | 18.1% | 13.1%
N=C(N)SCC(O)c1ccccc1 (stereo not drawn) | -11.4% | -13.6% | -42.4% | -3.1% | -19.5%
O=C1OC(=O)C2C1C1c3ccccc3C2(Br)c2ccccc21 (stereo not drawn) | 13.7% | -0.45% | -6.05% | 3.55% | 7.65%
CC(C)(C)OC(=O)N(CCCN)CCCCN | -9.75% | -40.5% | -21.4% | -32% | -53.9%
c1cncc(Cc2nc3ccccc3[nH]2)c1 | -2.5% | -22.9% | -11.7% | -5.1% | -34%
O=C1Nc2n[nH]c(=S)n2NC12c1ccccc1-c1ccccc12 | -14.2% | -28.1% | -19.9% | -21.7% | -63.2%
CCOc1ccc(Nc2nc(N)nc(N)c2N)cc1 | 10.8% | -8.95% | – | -20.4% | 3.8%
CC(C)(C)C(OC(=O)Cc1ccccc1)c1ccc2c(c1)OCO2 (stereo not drawn) | -2.7% | 2% | -3.25% | 51.4% | -12.1%
CC1CC(C2=CC=CCS2)=Nc2ccccc2S1 (stereo not drawn) | -16.2% | 33.5% | 19.9% | 5.3% | 18.8%
COc1ccc(C(=O)CCN(C)C)c2ccccc12 | -19.8% | -17.1% | 9.7% | -20.3% | 17.5%
COc1ccc(OC)c2cc3c(cc12)C(=O)C(C)=C(C)C3=O | -2.55% | 10.8% | -30% | -1.3% | 7.7%
